# GLP-1R inv ag – GLP-1 receptor (human) inverse agonism; P43220; 410,000 tested, 1.6% active; Potency, µM (highest dose often 38.3 µM), without a hit: top-dose activity change, negative = inhibition, usual class: inhibitors; AID 624417; HEK293 GLP-1R CRE-luciferase, luminescence, 24 h; GLP-1R form is constitutively active; note: potency is the fitted concentration of half-maximal effect; % is set by controls: 0 for no effect and ±100 for the full control effect; nearly all actives have a fitted effect of over 55% in size
# Target sequence (P43220 whole entry, looked up): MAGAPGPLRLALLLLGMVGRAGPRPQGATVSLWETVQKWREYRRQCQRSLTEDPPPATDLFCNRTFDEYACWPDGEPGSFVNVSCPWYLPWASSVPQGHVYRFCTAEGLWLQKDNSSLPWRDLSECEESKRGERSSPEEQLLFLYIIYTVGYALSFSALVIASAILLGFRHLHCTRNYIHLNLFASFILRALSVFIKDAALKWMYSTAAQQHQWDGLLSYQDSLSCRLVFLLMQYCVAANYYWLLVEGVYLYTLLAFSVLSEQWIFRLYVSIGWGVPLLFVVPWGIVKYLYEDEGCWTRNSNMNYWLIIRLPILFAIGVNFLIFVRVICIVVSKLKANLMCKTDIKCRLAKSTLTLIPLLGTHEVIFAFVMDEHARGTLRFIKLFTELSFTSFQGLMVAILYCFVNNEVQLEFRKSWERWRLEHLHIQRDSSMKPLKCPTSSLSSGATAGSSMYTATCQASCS
#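 Assay principle: reduced luminescence from a cAMP-responsive reporter in HEK293 cells co-expressing a constitutively active GLP-1R. Conditions: 24 hr compound incubation, 37 deg C, 5% CO2.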
# Mm-Cpn inhibitor – M. maripaludis TRiC chaperonin inhibition; Potency, µM (titrated, usually from 76.9 µM), inactives show top-dose activity, negative = inhibition, actives largely listed as inhibitors; 330,000 tested, 0.031% active; purified Mm-Cpn ATPase, ADP Transcreener TR-FRET; AID 504842; note: potency is the fitted concentration of half-maximal effect; % is set by controls: 0 for no effect and ±100 for the full control effect; nearly all actives have a fitted effect of over 80% in size
#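 25 nM Mm-CPN + cpd, 10 min 37°C; + 10 uM ATP, 30 min 37°C; buffer 30 mM Tris pH 7.4, 100 mM KCl, 5 mM MgCl2, 1 mM DTT; Transcreener ADP HTRF detection 30 min RT.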
# CCT modulator – cytosolic chaperonin activity modulation; purified chaperonin ATPase assay, HTRF ADP detection, 30 min; activity change, % (test concentration not listed), hits read low; 360,000 tested, 0.3% active; in the data active = activity change below about -30%; note: % is set by controls: 0 for no effect and ±100 for the full control effect
#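 Enzyme 40 or 20 nM (batch-dependent) in Tris pH 7.4/KCl/MgCl2/DTT; cpd 76 uM single point; ATP 10 uM; 30 min 37 °C; Transcreener ADP HTRF detection, 30 min RT; ratio 665/615.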
# HEK293 tox – cytotoxic in the GLP-1 receptor inverse agonist counter-screen. Potency, µM (doses to about 38.3 µM), for the others: at the highest dose activity change, negative = inhibition, usual class: inhibitors. 410,000 tested, 0.13% active. AID 624418. HEK293 cAMP-luciferase reporter cells, luminescence, 24 h;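 note: loss of luciferase light is scored as toxicity; potency is the fitted concentration of half-maximal effect; % is set by controls: 0 for no effect and ±100 for the full control effect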
#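 Quantitative HTS format, 1536 wells, 200 cells/uL seeded. Compounds: 23 nL, 24 h, 37 °C. Detection: luciferase reagent, luminescence at 12 min RT; decreased signal taken as cytotoxic.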
# uPA surface inh – cell surface uPA generation inhibition; AID 540303; 330,000 tested, 0.31% active; cell surface uPA generation assay, qHTS; Potency, µM (doses to about 38.3 µM), for inactives: at the highest dose activity change, negative = inhibition, actives largely listed as inhibitors; active = well fitted inhibition curve with a large enough effect; inconclusive = small, poorly fitted or top-dose-only effect; inactive = no such curve, though single readings can be large or run the other way; tested in mouse RAW 264.7 cells; note: potency is the fitted concentration of half-maximal effect; % is set by controls: 0 for no effect and ±100 for the full control effect; nearly all actives have a fitted effect of over 55% in size
# GLP-1R agonist – activates the human GLP-1 receptor | P43220 | 380,000 tested, 0.007% active | HEK293 GLP-1R CRE-luciferase, luminescence, 4-6 h; cells express a hypersensitive GLP-1R form | Potency, µM (top dose mostly 45.6 µM), for the others: at the highest dose activation, actives largely listed as activators; note: potency is the fitted concentration of half-maximal effect; % of control where 0% means no effect
# An asterisk follows results filed as active; ? = inconclusive; nt = not tested or not shown; [ ] = remark or other dose. Hits are enriched below; roughly 2.2% of the tested compounds scored in any of these assays. Unless noted, calls come from the whole dose curve; as a rule, active = well fitted curve in the direction sought with a large enough effect; inconclusive = small, poorly fitted or top-dose-only effect, or another doubt; inactive = no such curve, though single readings can be large; an effect the other way counts as inactive or inconclusive.
SMILES,GLP-1R inv ag,Mm-Cpn inhibitor,CCT modulator,HEK293 tox,uPA surface inh,GLP-1R agonist
CCCCCCSc1cccc(-c2nc3cc(C)ccn3c2NCc2ccccc2)c1,5µM*,0%,-1,?,-12%,0%
CN1CCc2c(sc3c2C(=O)NC(c2ccc(C(C)(C)C)cc2)N3)C1 (stereo not drawn),5%,nt,nt,70%,nt,nt
O=C(/C(=C/c1ccc(Cl)cc1)c1nc2ccccc2[nH]1)c1cccs1,4.5µM*,-6%,-1,?,?,-8%
CCOc1ccccc1C(=O)Nc1c(C(=O)Nc2ccc(F)cc2)oc2ccccc12,?,nt,nt,-26%,nt,2%
CCC(CC)NC(=O)CON=C1c2ccccc2-c2ccccc21,8.9µM*,4%,-2,5%,2%,14%
Cc1cc2ccccc2n1CCNC(=O)c1ccc(S(=O)(=O)N2CCOCC2)cc1,-26%,32µM*,-5,-17%,5%,4%
COc1ccc(CCNC(=O)c2cc(S(=O)(=O)N3CCCCC3)ccc2Cl)cc1,8.9µM*,0%,1,20%,-2%,7%
CCOc1ccc(/C=C/C(O)=C2/C(=O)N(C)C3(C)CC2c2ccccc2O3)cc1OC (stereo not drawn),3.2µM*,0%,2,-5%,-8%,10%
CCc1ccc(-n2nc(CO)c(C(=O)NCCCCc3ccccc3)n2)cc1,8%,nt,nt,-6%,nt,nt
CCc1cc(C)cc(OCCOc2ccccc2/C=N/NC(C)=O)c1,?,-1%,-1,-17%,?,28%
Cc1cc(C)c2nc(N3CCC(C(=O)N4CCN(C(=O)c5ccco5)CC4)CC3)sc2c1,7.9µM*,3%,0,-2%,-1%,2%
COc1ccc(CN(C(=S)Nc2ccccc2)C2CC(=O)N(c3ccc(F)cc3)C2=O)cc1 (stereo not drawn),?,2%,-1,0%,-6%,-27%
CC1CN(c2ncnc3c2c(-c2ccccc2)cn3-c2ccc(F)cc2)CC(C)O1 (stereo not drawn),4µM*,1%,1,6%,5%,12%
CCCNC(=O)CCc1cc(C(C)(C)C)c(O)c(C(C)(C)C)c1,?,-2%,-3,3%,11µM*,5%
O=S(=O)(NC1c2cccc3cccc(c23)C1N1CCNCC1)c1ccccc1 (stereo not drawn),10µM*,1%,1,-25%,-4%,4%
COc1cc(/C=C/C(=O)c2ccc([N+](=O)[O-])o2)ccc1O,4%,1%,1,1%,?,-3%
CCN(CC)c1nn2c(=O)c(C(=O)NCCc3cccc(C)c3)cnc2s1,-13%,nt,nt,2%,nt,nt
O=C(CSc1nnnn1C1CCCC1)N1CCCc2ccccc21,?,1%,-3,28%,-2%,19%
O=C(/C=C/c1ccc2c(c1)OCO2)NCCSCc1ccc(Cl)cc1,5µM*,-2%,0,-13%,4%,10%
Cc1ccc(N2C(=O)C(CN(C)C)C2c2ccccc2)cc1 (stereo not drawn),11µM*,3%,0,-6%,3%,16%
CN(c1ccc(F)cc1)S(=O)(=O)c1ccc(Cl)c(C(=O)OCC(=O)NCc2ccco2)c1,?,-2%,-31*,1%,0%,-2%
O=C1c2ccccc2CN1c1ccccc1,-4%,3%,1,-2%,-3%,5%
COc1ccc(CNn2c(-c3cccs3)nc3ccccc3c2=O)cc1OC,10µM*,-2%,-3,0%,3%,9%
C=CCOC(=O)C1=C[C@H](c2ccc(C(F)(F)F)cc2)[C@@H](CCCO)[C@H](OCC)O1,?,nt,-1,-4%,31%,20%
CCCn1c(C(C)Nc2nc(-c3cccc(Br)c3)cs2)nc2ccccc21 (stereo not drawn),?,0%,1,-25%,6%,15%
SMILES,GLP-1R inv ag,Mm-Cpn inhibitor,CCT modulator,HEK293 tox,uPA surface inh,GLP-1R agonist
CN(C)S(=O)(=O)c1ccc(N2CCCC2)c(C(=O)NNC(=O)c2ccc(F)cc2)c1,34%,-1%,-61*,1%,?,6%
Cc1cc(O)c2c(C)c(CC(=O)N3CCN(C(=O)C4COc5ccccc5O4)CC3)c(=O)oc2c1 (stereo not drawn),6.3µM*,-9%,0,12%,-6%,0%
O=C(CC1C[C@H](C(=O)N2CCCCC2)[C@@]2(CCc3ccccc3)c3[nH]c4ccccc4c3CCN2C1=O)NCc1ccco1 (stereo partly drawn),3%,1%,-3,0%,7%,-4%
Cc1cccc(C)c1Nc1c(-c2ccsc2)nc2ccccn12,?,nt,nt,1%,nt,nt
Cc1ccccc1OCCOCCN1CCCCCC1,?,1%,-3,6%,0%,-1%
COc1ccc(CCC(=O)NCCOc2ccc(C)cc2)cc1,1.8µM*,-4%,-2,-3%,16%,2%
CC1=CC(c2ccccc2)n2nc(N)nc2N1 (stereo not drawn),24%,nt,-87*,-8%,-1%,9%
CCC1CN(C(=O)Nc2ccc(Br)cc2F)c2ccccc2S1 (stereo not drawn),-30%,nt,nt,-11%,nt,nt
COc1ccc(OCC(=O)Nc2ccc(N3CCOCC3)c(Cl)c2)cc1,-24%,0%,1,-16%,-1%,0%
CC1CCCCC1NC(=O)CO/N=C/c1ccccc1OC(F)F (stereo not drawn),10µM*,3%,1,0%,2%,25%
CCCN(C(=O)c1cc2c(=O)oc3ccccc3c2s1)c1ccccc1C,4%,nt,nt,-1%,nt,0%
Cc1ccccc1-c1cc2nccc(-c3cc(Cl)ccc3O)n2n1,1%,nt,nt,1%,nt,nt
COc1ccc(OC)c(NC(=S)N(CCc2c(C)[nH]c3ccc(C)cc23)Cc2cccs2)c1,11µM*,-25%,0,6%,16%,-3%
CCOC(=O)c1ccc(Nc2cc(C)nc(-c3ccccc3)n2)cc1,?,-5%,0,9%,5µM*,8%
CCOC(=O)c1ccccc1NC(=O)Cn1c(=O)n(-c2ccc(CC)cc2)c(=O)c2c(C)c(C(=O)N(C)C)sc21,0%,nt,nt,1%,nt,nt
c1ccc(CCn2nnnc2C(c2cccs2)N2CCN(Cc3ccc4c(c3)OCO4)CC2)cc1 (stereo not drawn),7.1µM*,-4%,-3,?,-9%,-1%
O=C(Nc1ccc(Cl)cc1)Nc1cccc(C(=O)O)c1,1µM*,-1%,-1,1%,-7%,-8%
CN(C)C1(CNC(=O)C2CCN(S(=O)(=O)c3cc(Cl)ccc3Cl)CC2)CCCCC1,10µM*,-14%,0,?,?,7%
Cc1scc(C(=O)N/N=C/c2ccsc2)c1C,-24%,1%,1,16%,6.3µM*,-9%
